Experimental findings from PubChem BioAssay AID504467 (National Center for Advancing Translational Sciences (NCATS), 2011) are described below.

The whole screen tested about 330,000 compounds, of which about 7,700 (2.3%) were called active. Roughly 26% stayed inconclusive and do not appear here. Many of the other results were omitted from the sample, so actives are more common in it than they were. A number with no mark means an inactive call. Calls come from the whole dose curve; as a rule, active = well fitted inhibition curve with a large enough effect; inconclusive = small, poorly fitted or top-dose-only effect, or effect the other way; inactive = flat fitted curve, though single readings scatter.
% is set by controls: 0 for no effect and ±100 for the full control effect; potency is the fitted concentration of half-maximal effect.

A short description of the assay: qHTS screen for small molecules that inhibit ELG1-dependent DNA repair in human embryonic kidney (HEK293T) cells expressing luciferase-tagged ELG1. Note: nearly all actives have a fitted effect of over 55% in size. The settings on record: HEK293T ELG1-luciferase reporter, luminescence, 16 h, DNA damage induced by 5-fluorouridine; series mostly up to 46.1 µM; activity change, negative = inhibition: at the top concentration. The gist of the method: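 5-Fluorouridine DNA damage + compound/DMSO, 2,000 cells/well, 16 h, 37 °C/5% CO2. ONE-Glo, 30 min RT, luminescence. Readout = decrease in reporter signal.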
Background: In qHTS, concentration-response curves come from the screen itself.
Take `CC(C)(C)NC(=O)C(c1ccc(Cl)cc1)N(CCO)C(=O)c1snc(C(N)=O)c1N` (stereo not drawn): the “activity change, negative = inhibition” value is -6.16%.

`Cc1ccc(NS(=O)(=O)c2ccc(F)cc2)nc1`: the “activity change, negative = inhibition” value was -1.5%.

With `Cc1nn(-c2ccccc2)c(C)c1C(=O)OCC(=O)NC(=O)NC1CCCCC1`, the “activity change, negative = inhibition” value was -26.1%.

`COc1cc(OC)cc(-c2c(-c3cccs3)c3cc(-c4ccc(OC)cc4F)ccc3n2C)c1`: the “activity change, negative = inhibition” value was 2.8%.

In the case of `CN(C)S(=O)(=O)c1ccc(C(=O)NCC(C)(C)N2CCOCC2)cc1`, the “activity change, negative = inhibition” value was -0.438%.

As to `CCOc1ccc(N(C)Cc2cc(=O)oc3ccc(OC)cc23)cc1`, the Potency is 16.4 µM (active).

`COc1ccc(-c2nnc(SCC(=O)NC3CCCCC3)o2)cc1OC`: the “activity change, negative = inhibition” value is 1.19%.

`COc1ccc(NC(=O)COC(=O)Cn2c(C)nc3ccccc32)cc1OC`: the “activity change, negative = inhibition” value is 9.39%.

Take `CN(CC(=O)Nc1ccc(F)cc1)C(=O)c1ccc(-c2ccc(Cl)cc2)o1`: the “activity change, negative = inhibition” value was 0.408%.

`COc1cc(S(=O)(=O)N2CCN=C2c2ccccc2)ccc1Cl`: the “activity change, negative = inhibition” value was 12.4%.

For `CC(C)[C@H](NC(=O)N1CCn2c1nc1ccccc12)C(=O)NCCc1ccccc1`, the “activity change, negative = inhibition” value is 6.27%.

For the compound `CC(C)(C)n1nnnc1C(c1ccc(F)cc1)N1CCN(Cc2ccc3c(c2)OCO3)CC1` (stereo not drawn), the “activity change, negative = inhibition” value was 14.9%.

Regarding `Nc1ccc(Oc2ccc(Cl)cc2)cc1`, the “activity change, negative = inhibition” value was 0.524%.

For `CC(C)CCn1c(=O)c2c(nc3n2CCCN3Cc2ccccc2)n(C)c1=O`, the “activity change, negative = inhibition” value was -15.5%.

As for `C#CCOCCOCCOCCNc1nc(N2CCN(C(=O)[C@H](CO)n3cc([C@@H](N)C(C)C)nn3)CC2)nc(N2CCN(C(=O)[C@H](CCC(=O)O)n3cc([C@@H](N)[C@H](C)CC)nn3)CC2)n1`, the “activity change, negative = inhibition” value was 3.33%.

Consider `CC(C)(CNC(=O)Cc1ccc(Cl)cc1Cl)N1CCOCC1`, for which the “activity change, negative = inhibition” value is 3.16%.

As for `CCN(CC)c1ccc(NC(=O)CN2C(=O)NC3(CCc4ccccc43)C2=O)cc1` (stereo not drawn), the “activity change, negative = inhibition” value was 5.28%.

`CCN(C[C@H]1N[C@@](CC)(C(=O)OC)[C@H]2C(=O)N(C)C(=O)[C@@H]12)C(=O)Nc1ccc(F)cc1`: the “activity change, negative = inhibition” value is 17.4%.

With `CC1(C)Oc2ccc3ccc(=O)oc3c2/C(=N/O)C1=O`, the “activity change, negative = inhibition” value is 1.95%.

For the compound `Cc1c(NC(=O)C(C)OC(=O)c2ccccc2O)c(=O)n(-c2ccccc2)n1C` (stereo not drawn), the “activity change, negative = inhibition” value was 22.8%.

As for `COc1ccc(NC(=O)c2sc3nc(C)nc(N4CCN(c5ccccn5)CC4)c3c2C)c(OC)c1`, the Potency is 2.31 µM (active).

With `Cn1c(Cc2cccc3ccccc23)nnc1SCC(=O)N1CCN(c2cccc(Cl)c2)CC1`, the Potency was 18.4 µM (active).

As to `CNC(=O)c1sc(Nc2ccc(OCc3ccccc3)cc2)nc1C`, the Potency is 8.2 µM (active).

As for `CSc1cccc(NC(=O)CN2C(=O)COc3ccc(S(=O)(=O)N4CCOCC4)cc32)c1`, the “activity change, negative = inhibition” value was 3.54%.

Regarding `CC(Sc1nnc(-c2ccccc2F)n1C1CC1)C(N)=O` (stereo not drawn), the “activity change, negative = inhibition” value is 2.76%.

As for `CCc1nc(Nc2ccc(NC(C)=O)cc2)c2oc3ccccc3c2n1`, the “activity change, negative = inhibition” value is -14.5%.

Regarding `COC(=O)c1cc(-c2cccs2)nc2ccccc12`, the “activity change, negative = inhibition” value was 2.19%.

Take `Cc1ccccc1NC(=S)NC(=O)Cc1ccc(Cl)cc1`: the “activity change, negative = inhibition” value is 1.58%.
